# Measured values from PubChem BioAssay (NCATS).
# Inconclusive results are not listed. Active and inactive are the calls of the source. Unless noted, calls follow the shape of the dose curve; as a rule, active = well fitted curve in the direction sought with a large enough effect; inconclusive = small, poorly fitted or top-dose-only effect, or another doubt; inactive = no such curve, though single readings can be large; an effect the other way counts as inactive or inconclusive.
# Columns and labels:
# [1] = qHTS profiling for inhibitors of Plasmodium falciparum (3D7) proliferation (AID 743322);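 also: infected erythrocytes exposed to compound for 72 h before lysis; 100% = DMSO vehicle wells and 0% = 0.29 µM artemisinin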; settings: P. falciparum 3D7 proliferation; at 28.7 µM (top of the series)
# Method in brief: (§1)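 Parasite DNA was quantified by SYBR Green I fluorescence (ex 485, em 535 nm) after overnight lysis in saponin/Triton buffer at room temperature. Cultures at 0.3% parasitemia and 2.5% hematocrit were first exposed to compound for 72 h at 37 C; signals were normalised to artemisinin (0.29 uM) and vehicle wells.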
# [2] = qHTS profiling for inhibitors of Plasmodium falciparum (DD2) proliferation (AID 743323; call rule not given here); settings: lower = more inhibition; at 28.7 µM (top of the series)
# Method in brief: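 1536-well qHTS; infected RBCs 0.3% parasitemia/2.5% Hct final; cpd 72 h 37 C 5% CO2; lysis buffer + SYBR Green I, o/n RT dark; FI 485/535; norm. to 0.29 uM artemisinin and DMSO, plate-stack corrected.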
# [3] = qHTS profiling for inhibitors of Plasmodium falciparum (HB3) proliferation (AID 743324); settings: Plasmodium falciparum HB3 blood-stage proliferation; at 28.7 µM (top of the series);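 also: 100% = DMSO vehicle wells and 0% = artemisinin-treated control wells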
# Method in brief: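 SYBR Green fluorescence (485 ex/535 em) of lysed cultures, incubated overnight at room temperature in the dark, quantifies parasite DNA. Infected erythrocytes at 0.3% parasitemia and 2.5% hematocrit were exposed 72 h; values normalized to DMSO and 0.29 uM artemisinin controls.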
# [4] = qHTS profiling of the MIPE4 collection as inhibitors of Plasmodium falciparum (3D7) proliferation (AID 743344; call rule not given here;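 also: scaled between DMSO vehicle wells and 0.29 µM artemisinin as full inhibition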); settings: P. falciparum 3D7 in erythrocytes, SYBR Green DNA fluorescence, 72 h; at 28.5 µM (top of the series)
# Method in brief: as §1
# [5] = qHTS profiling of the MIPE4 collection as inhibitors of Plasmodium falciparum (DD2) proliferation (AID 743345; call rule not given here); settings: P. falciparum Dd2 in erythrocytes, SYBR Green DNA, 72 h; at 28.5 µM (top of the series)
# Method in brief: as §1
# [6] = qHTS profiling of the MIPE4 collection as inhibitors of Plasmodium falciparum (DD2) proliferation (Rep 2) (AID 743346; call rule not given here); settings: P. falciparum Dd2 in erythrocytes, SYBR Green DNA, 72 h; at 28.5 µM (top of the series)
# Method in brief: as §1
# [7] = qHTS profiling of the MIPE4 collection as inhibitors of Plasmodium falciparum (HB3) proliferation (AID 743347; call rule not given here;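 also: plate controls were DMSO vehicle wells for no effect and artemisinin wells for full effect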); settings: P. falciparum HB3 in erythrocytes, SYBR Green DNA, 72 h; at 28.5 µM (top of the series)
# Method in brief: as §1
# [8] = biological target: Calcium and integrin-binding protein 1 (Homo sapiens) (UniProt Q99828); assay: Primary qHTS for Identification of Calcium Integrin Binding Protein 1 (CIB1) Competitor (AID 1508620);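 also: GST tagged CIB1 binding a fluorescein labelled alphaIIb integrin peptide tracer; top concentration of the series differs between compounds; % is scaled to controls: 0 for no effect and ±100 for the full control effect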
# Calcium and integrin-binding protein 1 (Homo sapiens), sequence (Q99828 whole entry, looked up): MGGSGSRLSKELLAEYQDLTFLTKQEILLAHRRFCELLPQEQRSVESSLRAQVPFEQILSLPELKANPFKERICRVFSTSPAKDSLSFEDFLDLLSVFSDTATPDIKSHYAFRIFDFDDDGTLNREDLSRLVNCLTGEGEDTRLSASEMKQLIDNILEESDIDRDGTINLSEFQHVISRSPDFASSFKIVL
# Method in brief: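 Fluorescence polarization competition: GST-tagged CIB1 (1 uM final) preincubated with compound 15 min at room temperature, then FITC-labelled alphaIIb peptide (100 nM final) added. After 15 min at room temperature, polarization read at Ex 480/Em 540.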
# [9] = biological target: Cytochrome P450 3A4 (Homo sapiens) (UniProt P08684); assay: qHTS Assay for Inhibitors and Substrates of Cytochrome P450 3A4 (AID 884); also: nearly all actives have a fitted effect of over 50% in size; also: potency is read from the fitted curve at half-maximal effect
# Cytochrome P450 3A4 (Homo sapiens), sequence (P08684 whole entry, looked up): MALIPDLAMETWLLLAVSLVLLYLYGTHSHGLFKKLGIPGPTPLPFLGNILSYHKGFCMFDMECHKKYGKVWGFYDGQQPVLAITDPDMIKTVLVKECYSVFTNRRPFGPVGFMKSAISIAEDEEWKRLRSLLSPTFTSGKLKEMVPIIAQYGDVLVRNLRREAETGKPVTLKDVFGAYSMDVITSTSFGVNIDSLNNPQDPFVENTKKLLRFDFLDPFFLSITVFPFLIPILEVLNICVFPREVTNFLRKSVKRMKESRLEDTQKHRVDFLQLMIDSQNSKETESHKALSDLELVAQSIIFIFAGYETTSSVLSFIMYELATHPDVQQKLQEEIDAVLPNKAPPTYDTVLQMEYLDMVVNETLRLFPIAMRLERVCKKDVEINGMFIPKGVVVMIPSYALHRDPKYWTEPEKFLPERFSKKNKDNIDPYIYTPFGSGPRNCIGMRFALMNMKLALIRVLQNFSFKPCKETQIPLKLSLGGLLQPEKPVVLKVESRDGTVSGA
# Method in brief: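 Luminescent readout of luciferin produced by CYP3A4 (20 nM) dealkylation of Luciferin-PPXE, 25 uM (its KM). NADPH-driven reaction ran 60 min at RT after 10 min compound preincubation; data scaled to 57 uM ketoconazole as 100% inhibition.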
# [10] = biological target: Cytochrome P450 3A4 (Homo sapiens) (UniProt P08684); assay: qHTS Assay for Activators of Cytochrome P450 3A4 (AID 885); also: nearly all actives have a fitted effect of over 65% in size
# Method in brief: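 Activators are scored by enhanced luminescence from CYP3A4 conversion of luciferin-PPXE (25uM, equal to KM) to luciferin, after 60 min at RT with an NADPH-regenerating system.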
# [11] = Counterscreen qHTS for small molecule stabilizers of the endoplasmic reticulum resident proteome: GLuc-NoTag assay (AID 1508627);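 also: 0% = thapsigargin alone and -100% = DMSO vehicle control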
# Method in brief: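 Counterscreen line: SH-SY5Y-GLuc-NoTag. Seed, 5 h; compound, 19 h; thapsigargin 100 nM, 4 h; 37C/5% CO2. Readout: secreted GLuc luminescence, coelenterazine 0.07x final, no lysis.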
# [12] = Confirmatory qHTS for small molecule stabilizers of the endoplasmic reticulum resident proteome: Secreted ER Calcium Modulated Protein (SERCaMP) assay (AID 1508628); also: % is scaled to controls: 0 for no effect and ±100 for the full control effect; nearly all actives have a fitted effect of over 40% in size
# Method in brief: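 Reporter secretion upon ER calcium depletion (100 nM thapsigargin, 4 h, 37C) is measured as medium luminescence with coelenterazine, after 16 h compound pretreatment of SH-SY5Y-GLuc-SERCaMP cells; primary at three concentrations up to 38.3 uM, follow-up at 11 (up to 76.6 uM).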
# [13] = Cell Viability qHTS for small molecule stabilizers of the endoplasmic reticulum resident proteome (AID 1508629); settings: cell viability counter-screen, 100 nM thapsigargin for final 4 h;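 also: human SH-SY5Y neuroblastoma cells carrying the GLuc-SERCaMP reporter; compound exposure about 46 h in total before the viability read; % is scaled to controls: 0 for no effect and ±100 for the full control effect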
smiles,measurement,setting,value
CC(C)(C)c1cc(O)c(CN)c(C(C)(C)C)c1,remaining parasite growth % (stronger effect = lower value),[1],-0.824%
same,"activity, percent of control",[2],0.498%
same,"remaining proliferation (% of control), lower = more inhibition",[3],-0.148%
same,"parasite growth, % of DMSO control",[4],6.1%
same,"parasite growth remaining, % of DMSO control (lower = more inhibition)",[5],7.28%
same,"parasite growth, % of control (lower = inhibition)",[6],19.6%
same,"growth, % of control",[7],4.33%
same,Potency,[8],inactive
Cc1nc(NC2CCCCC2)c2nc(-c3ccccc3)n(CC3CCN(C)CC3)c2n1,Potency,[9],inactive
same,Potency,[8],inactive
Cc1nc(NCc2ccccc2)c2nc(-c3ccccc3)n(CCN3CCOCC3)c2n1,Potency,[9],631 nM (active)
same,Potency,[10],inactive
same,Potency,[8],inactive
CN1CCN(C(=O)[C@H](Cc2ccc(O[S+](=O)([O-])c3cccc4cnccc34)cc2)N[S+](=O)([O-])c2cccc3cnccc23)CC1,remaining parasite growth % (stronger effect = lower value),[1],10.3%
same,"activity, percent of control",[2],9.98%
same,"remaining proliferation (% of control), lower = more inhibition",[3],5.8%
same,Potency,[8],inactive
CNC1CCC(N(Cc2ccc(OC)c(-c3ccc(C#N)cc3)c2)C(=O)c2sc3ccccc3c2Cl)CC1 (stereo not given),remaining parasite growth % (stronger effect = lower value),[1],-1.61%
same,"activity, percent of control",[2],-0.637%
same,"remaining proliferation (% of control), lower = more inhibition",[3],-1.57%
same,Potency,[8],inactive
CC(C)(C)n1nc(Cc2cccc3ccccc23)c2c(N)ncnc21,"parasite growth, % of DMSO control",[4],23.2%
same,"parasite growth remaining, % of DMSO control (lower = more inhibition)",[5],58%
same,"parasite growth, % of control (lower = inhibition)",[6],52.6%
same,"growth, % of control",[7],12.7%
same,Potency,[8],inactive
O=C(O)/C=C/C(=O)Nc1ccc(OC(F)(F)Cl)cc1,Potency,[11],inactive
same,Potency,[12],inactive
same,max response,[13],5.17% (inactive)
COc1cccc(CN2CCN(C(=O)c3ccc(-c4ccccc4)cc3)CC2)c1,Potency,[11],inactive
same,Potency,[12],inactive
CCC(C)C(N)C(=O)NC(CC(N)=O)C(=O)NC(CC(C)C)C(=O)NC(CCCCN)C(=O)NC(C)C(=O)NC(CC(C)C)C(=O)NC(C)C(=O)NC(C)C(=O)NC(CC(C)C)C(=O)NC(C)C(=O)NC(CCCCN)C(=O)NC(CCCCN)C(=O)NC(C(=O)NC(CC(C)C)C(N)=O)C(C)CC (stereo not given),Potency,[11],inactive
same,Potency,[12],inactive
same,max response,[13],16.1% (inactive)
CC(C)(C)OC(=O)N[C@@H](Cc1ccc(O[S+](=O)([O-])c2cccc3cnccc23)cc1)C(=O)N1CCN(c2ccccc2)CC1,remaining parasite growth % (stronger effect = lower value),[1],-1.52%
same,"activity, percent of control",[2],-0.0871%
same,"remaining proliferation (% of control), lower = more inhibition",[3],-0.489%
same,Potency,[8],inactive
O=C([C@H](Cc1ccc(O[S+](=O)([O-])c2cccc3cccnc23)cc1)N[S+](=O)([O-])c1cccnc1)N1CCN(c2ccccc2)CC1,remaining parasite growth % (stronger effect = lower value),[1],-0.283%
same,"activity, percent of control",[2],0.179%
same,"remaining proliferation (% of control), lower = more inhibition",[3],-0.167%
same,Potency,[8],inactive
COC(=O)[C@H](Cc1ccc(O[S+](=O)([O-])c2cccc3cnccc23)cc1)N(C)[S+](=O)([O-])c1ccc2cnccc2c1,remaining parasite growth % (stronger effect = lower value),[1],-0.184%
same,"activity, percent of control",[2],3.76%
same,"remaining proliferation (% of control), lower = more inhibition",[3],0.837%
same,Potency,[8],inactive
O=C([C@@H](Cc1ccc(O[S+](=O)([O-])c2cccnc2)cc1)N[S+](=O)([O-])c1cccc2cccnc12)N1CCN(c2ccccc2)CC1,remaining parasite growth % (stronger effect = lower value),[1],-1.01%
same,"activity, percent of control",[2],0.464%
same,"remaining proliferation (% of control), lower = more inhibition",[3],0.336%
same,Potency,[8],inactive
